High-throughput results: PubChem, National Center for Advancing Translational Sciences (NCATS)
TrxR1 substrate: rat thioredoxin reductase 1 substrate activity. purified TrxR1 substrate turnover, NADPH consumption readout. AID 588456. hit rate 0.01% among 390,000. O89049. Potency, µM (titrated, usually from 114 µM), for the others: at the top dose activity change, negative = substrate turnover; note: potency is the fitted concentration of half-maximal effect; % is set by controls: 0 for no effect and ±100 for the full control effect; nearly all actives have a fitted effect of over 50% in size
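Rat TrxR1, dispensed at 90 nM, was prereduced with 400 uM NADPH (final) for 5 min at ~22 deg C, then incubated with compound 15 min before 400 uM selenite. A first-read NADPH fluorescence drop versus no-compound background flagged substrates.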
PKM2 activator: activators of human pyruvate kinase M2 | purified PKM2, Kinase-Glo ATP luminescence, activation; response scale: 0% is enzyme alone, no compound | Potency, µM (titrated, usually from 57.5 µM), inactives show top-dose activation, most hits filed as activators | AID 1631 | P14618 | hit rate 0.34% among 260,000; note: potency is the fitted concentration of half-maximal effect; % is set by controls: 0 for no effect and ±100 for the full control effect; nearly all actives have a fitted effect of over 55% in size
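Purified hPK-M2 (>95%) run at intermediate activity with 0.1 mM ADP and 0.5 mM PEP in 50 mM imidazole pH 7.2, KCl, MgCl2; 1 h room temperature. ATP formed read by Kinase-Glo luminescence; normalized to uninhibited and no-enzyme controls.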
LDHA block: inhibitors of human lactate dehydrogenase A | P00338 | activity change, % (values are at about 110 or 230 µM) | AID 1347041 | hit rate 0.15% among 480,000 | purified LDHA, NADH/diaphorase-resazurin fluorescence; active compounds read low; in the data active = activity change below about -30%; inconclusive = mostly about -25% to -30%;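 note: plate controls were DMSO wells for no effect and wells without enzyme for full effect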
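LDH5 2 nM; NADH 0.06 mM, pyruvate 0.2 mM; 200 mM Tris pH 7.4, EDTA, Tween-20; 5 min RT. Detection: diaphorase 0.133 mg/mL + resazurin 37 µM, fluorescence ex540/em590 at 0 and 20 min; normalized to enzyme-free and DMSO wells.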
TrxR1 inh: blocks rat thioredoxin reductase 1; O89049; Potency, µM (series often up to 114 µM), inactives show at the top dose activity change, negative = inhibition, most hits filed as inhibitors; recombinant rTrxR1, NADPH fluorescence consumption, selenite substrate; AID 588453; hit rate 1% among 390,000; note: potency is the fitted concentration of half-maximal effect; % is set by controls: 0 for no effect and ±100 for the full control effect; nearly all actives have a fitted effect of over 65% in size
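Rat TrxR1 (90 nM in the dispensed reagent) was pre-reduced with 400 uM NADPH for 5 min at room temperature, then incubated with compound for 15 min. After 400 uM selenite was added, NADPH fluorescence (Ex 340/Em 450 nm) was followed for 8 min.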
GLS inhibitor: inhibitors of human glutaminase (GLS) | O94925 | GLS enzymatic activity, qHTS titration | Potency, µM (series often up to 45.5 µM), for the others: top-dose activity change, negative = inhibition, hits mostly inhibitors | hit rate 0.21% among 410,000; note: potency is the fitted concentration of half-maximal effect; % is set by controls: 0 for no effect and ±100 for the full control effect
Target sequence (O94925 whole entry, looked up): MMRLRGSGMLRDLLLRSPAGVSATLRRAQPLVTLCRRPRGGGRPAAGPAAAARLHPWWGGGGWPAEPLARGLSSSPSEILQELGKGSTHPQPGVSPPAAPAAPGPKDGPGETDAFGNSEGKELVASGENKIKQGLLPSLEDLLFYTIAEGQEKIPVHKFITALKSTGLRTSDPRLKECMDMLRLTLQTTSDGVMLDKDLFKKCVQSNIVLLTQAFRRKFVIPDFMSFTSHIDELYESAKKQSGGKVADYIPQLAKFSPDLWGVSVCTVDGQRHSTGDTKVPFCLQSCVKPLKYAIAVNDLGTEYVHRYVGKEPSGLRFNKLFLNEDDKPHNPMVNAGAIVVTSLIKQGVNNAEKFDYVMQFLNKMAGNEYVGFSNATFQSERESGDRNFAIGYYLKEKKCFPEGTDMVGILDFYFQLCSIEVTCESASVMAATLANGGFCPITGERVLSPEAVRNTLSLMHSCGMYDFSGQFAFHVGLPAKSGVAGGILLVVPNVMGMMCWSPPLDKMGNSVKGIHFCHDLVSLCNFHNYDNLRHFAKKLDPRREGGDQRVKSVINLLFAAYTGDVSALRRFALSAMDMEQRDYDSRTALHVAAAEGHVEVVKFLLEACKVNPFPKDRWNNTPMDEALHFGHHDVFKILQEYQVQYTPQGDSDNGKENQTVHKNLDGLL
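hKGA; 45 mM KH2PO4 pH 8.2 + 0.02% Tween-20; cpd via pin tool; 1 mM Gln soln; GluOx/HRP/Amplex Red; RT 30 min; fluor. t0 & final.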
IDH1 R132H inh: blocks human mutant IDH1 R132H enzyme; O75874; IDH1-R132H enzyme, NADPH consumption, diaphorase/resazurin fluorescence; Potency, µM (top dose mostly 76.6 µM), for the others: at the top dose activity change, negative = inhibition, most hits filed as inhibitors; hit rate 0.093% among 390,000; AID 602179; note: potency is the fitted concentration of half-maximal effect; % is set by controls: 0 for no effect and ±100 for the full control effect; nearly all actives have a fitted effect of over 65% in size
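IDH1-R132H (0.5 ug/mL dispensed) in pH 7.5 Tris buffer was preincubated 30 min with compound, then given a substrate mix of 0.016 mM NADPH and 2 mM alpha-KG for 80 min at room temperature; remaining NADPH was read by diaphorase/resazurin fluorescence.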
IDH1 autofl: interferes with resorufin fluorescence in IDH1 counter-screen. shares compounds with IDH1 R132H inh. Resorufin detection reagent fluorescence interference, cell-free. 750 tested, under 10 active. inhibition of signal, % at 51.2 µM;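 note: 0% = wells with normal resorufin and full inhibition = wells lacking resorufin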
WT IDH1 inh: inhibits human wild-type IDH1, mutant selectivity check. shares compounds with IDH1 R132H inh. Potency, µM (series often up to 115 µM), for inactives: at the highest dose activity change, negative = inhibition, most hits filed as inhibitors. WT IDH1 enzyme, NADPH diaphorase/resazurin fluorescence. hit rate 9% among 750;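 note: potency is the fitted concentration of half-maximal effect; 0% = full WT IDH1 enzyme control and full inhibition = no enzyme wells; nearly all actives have a fitted effect of over 55% in size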
mIDH1 confirm: inhibits human mutant IDH1 enzyme in cherrypick confirmation | AID 624002 | Potency, µM (doses to about 76.6 µM), inactives show at the top dose activity change, negative = inhibition, usual class: inhibitors | shares compounds with IDH1 R132H inh | hit rate 83% among 750 | IDH1 R132H enzyme, NADPH diaphorase/resazurin fluorescence; note: potency is the fitted concentration of half-maximal effect; nearly all actives have a fitted effect of over 50% in size
Numbers without * were called inactive; u = inconclusive; x = not tested or not shown; [ ] = another dose, or the depositor's remark. Hits are enriched below; roughly 1.4% of the tested compounds scored in any of these assays. Unless noted, calls come from the whole dose curve; as a rule, active = well fitted curve in the direction sought with a large enough effect; inconclusive = small, poorly fitted or top-dose-only effect, or another doubt; inactive = no such curve, though single readings can be large; an effect the other way counts as inactive or inconclusive.

SMILES	TrxR1 substrate	PKM2 activator	LDHA block	TrxR1 inh	GLS inhibitor	IDH1 R132H inh	IDH1 autofl	WT IDH1 inh	mIDH1 confirm
CCc1ccc(NC(=O)CN2C(=O)C3CCCN3c3ccc(S(=O)(=O)N(CC)CC)cc32)cc1 (stereo not given)	-1.3%[57.1 µM]	x	-2.2	3.0%[57.1 µM]	1.5%	44.7µM*	-5.4	-3.6%	28.2µM*
Cc1ccc(N=C2NN=C(c3c[nH]c(C(=O)N4CCCC4)c3)CS2)cc1C	x	x	-6.2	x	x	x	x	x	x
Cc1cc(C(C)(C)C)cc(S(=O)(=O)Nc2ccc(O)c(C(=O)O)c2)c1C	10.1%	-15.0%	1.3	19.5%[57.1 µM]	24.7%	u	-0.5	0.7%	28.2µM*
COCc1ccc(-c2c(-c3ccc(OC)cc3)oc(=O)c3cc(OC)c(OC)cc23)cc1	13.9%[57.1 µM]	x	-15.7	21.7%[57.1 µM]	1.2%	31.6µM*	-5.0	-4.2%	10µM*
Cc1c(C(=O)OC(C)C(=O)N2CCNC2=O)oc2ccc(Cl)cc12 (stereo not given)	x	x	-1.1	x	x	x	x	x	x
COc1cc(/C=C2\Oc3cc(OS(=O)(=O)c4ccc(C)cc4)ccc3C2=O)cc(OC)c1OC	x	x	6.6	x	x	x	x	x	x
Cc1ccc(N(C(=O)c2snc(C(N)=O)c2N)C(C(=O)NC2CCCC2)c2ccco2)cc1 (stereo not given)	-6.8%	-5.2%	-0.8	-22.9%	10.8%	u	6.5	-1.5%	28.2µM*
O=c1cc(-c2ccccc2)oc2cc(OCc3ccccc3)cc(O)c12	-2.2%[57.1 µM]	6.8%	-5.3	27.1%[57.1 µM]	-11.7%	4.4%	x	x	x
COc1ccc(C)cc1N(C(=O)c1snc(C(N)=O)c1N)C(C(=O)NC1CCCC1)c1ccc(F)cc1 (stereo not given)	23.7%	0.8%	-9.6	35.4%	1.2%	u	4.5	1.1%	15.8µM*
C#CCNC(=O)CN1CCN(C(=O)c2ccc(F)cc2)CC1	x	x	0.8	x	x	x	x	x	x
Nc1nccnc1C(=O)NCc1ccc(Oc2ccc(F)cc2)cc1	x	x	7.1	x	x	x	x	x	x
CCOC(=O)c1cc(-c2ccc(/C=C3/C(=O)N(c4ccc(C(=O)O)cc4)N=C3C)o2)ccc1Cl	-3.9%	x	-1.8	-7.8%	0.0%	u	4.1	5.01µM*	1.26µM*
C=CCSc1ccccc1NC(=O)c1sccc1C	x	x	12.2	x	x	x	x	x	x
COC(=O)c1c(NC(C)=O)sc(Cc2ccccc2)c1C	0.9%	-0.8%	2.9	11.6%	-11.0%	u	-6.3	4.7%	50.1µM*
CCN1CC=C2C(C#N)=C(N)C(C#N)(C#N)C(c3cc(Cl)ccc3Cl)C2C1 (stereo not given)	71.8%	-0.9%	0.5	-14.5%	-19.9%	u	3.4	6.2%	-17.3%
Cc1nnc(CN2CCC(c3nc4ccccc4s3)CC2)o1	x	x	7.9	x	x	x	x	x	x
CCc1ccc(-n2c(=O)c3c(C)c(C(=O)N(C)C)sc3n(Cc3cccc(C)c3)c2=O)cc1	14.0%[57.1 µM]	x	-1.4	35.8%[57.1 µM]	-21.0%	u	-3.3	-9.7%	31.6µM*
O=C1NC[C@H](Cc2ccccc2)N(C[C@H]2CCCN2C[C@H](Cc2ccccc2)N2C[C@H](Cc3ccc(O)cc3)N(CC3CCCCCC3)C(=O)C2=O)C1=O	0.3%	x	-0.8	10.2%	13.4%	u	1.4	-4.7%	10µM*
